# Sampled rows, rich in hits. Any-hit rate of the full collection: about 7.9%.
# KB-3-1 cytotox – qHTS assay for MDR1-selective chemotherapeutics: Primary screen using the parental adenocarcinoma cell KB-3-1; 1.4% of 400,000 active; AID 1347075, 2019; Potency, µM (titrated, usually from 46.1 µM), most hits filed as cytotoxic; KB-3-1 viability, CellTiter-Glo ATP luminescence, 72 h; note: % is set by controls: 0 for no effect and ±100 for the full control effect; nearly all actives have a fitted effect of over 60% in size
#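 Luminescent ATP read-out (CellTiter-Glo) measures survival of drug-naive KB-3-1 cells after 72 h compound exposure at 37 °C. Titration series was screened from lowest to highest concentration, with DMSO vehicle plates as background controls.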
# SW480 rereplic – A quantitative high throughput screen for small molecules that induce DNA re-replication in SW480 colon adenocarcinoma cells | SW480 DNA re-replication, Hoechst DNA content imaging, 48 h | Potency, µM (doses to about 46.1 µM), for inactives: top-dose re-replication activation, most hits filed as activators | 1.8% of 340,000 active; note: % of control where 0% means no effect; nearly all actives have a fitted effect of over 55% in size
#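 SW480 cells exposed to compounds for 48 hr at 37 C, 5% CO2, then Hoechst-stained 40 min. Nuclear DNA content imaged by fluorescence scanning (405 nm excitation, 500-530 nm emission); re-replication scored as increased high-intensity nuclei.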
# HT1080-NT tox – qHTS for induction of synthetic lethality in tumor cells producing 2HG: qHTS for the HT-1080-NT fibrosarcoma cell line; HT-1080-NT fibrosarcoma viability, CellTiter-Glo ATP luminescence, 48 h; Potency, µM (top dose mostly 46.1 µM), without a hit: top-dose activity, negative = less viability, most hits filed as cytotoxic; 1.6% of 360,000 active;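 note: NT is the 2HG producing partner of a matched IDH1 knockdown line; 0% = DMSO-treated cells and -100% = media-only wells without cells; nearly all actives have a fitted effect of over 55% in size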
#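 750 cells/well, RPMI + 5% FBS; 2 h settle, compound pin-transfer, 48 h at 37 degrees C. CellTiter-Glo 10 min RT, luminescence. Normalized to DMSO and media-only wells.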
# MCF10A rerep – A quantitative high throughput screen for small molecules that induce DNA re-replication in MCF 10a normal breast cells. MCF 10A DNA re-replication, Hoechst nuclear intensity, 48 h. AID 624296, 2012. Potency, µM (doses to about 46.1 µM), without a hit: top-dose activity, positive = re-replication, most hits filed as activators. 2.9% of 350,000 active; note: % of control where 0% means no effect; nearly all actives have a fitted effect of over 50% in size
# KB-V1 MDR tox – qHTS assay for MDR1-selective chemotherapeutics: Primary screen using the drug-selected MDR subline cells KB-V1. KB-V1 MDR cells viability, CellTiter-Glo, 72 h. 3.4% of 400,000 active. Potency, µM (series often up to 46.1 µM), usual class: cytotoxic. AID 1347076, 2019; note: % is set by controls: 0 for no effect and ±100 for the full control effect; nearly all actives have a fitted effect of over 60% in size
#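 Drug-selected KB-V1 cells, grown in DMEM lacking phenol red with 10% FBS, receive compound titrations; after three days at 37 degrees C, surviving cell ATP is quantified by CellTiter-Glo luminescence and responses normalized and curve-fitted.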
# HT1080 IDH1KD tx – qHTS for induction of synthetic lethality in tumor cells producing 2HG: qHTS for the HT-1080-IDH1KD cell line | Potency, µM (titrated, usually from 46.1 µM), inactives show top-dose activity, negative = toxicity, usual class: cytotoxic | AID 686971, 2013 | 2% of 360,000 active | HT-1080 IDH1 knockdown viability, ATP luminescence, 48 h;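 note: 0% = DMSO wells and -100% = cell-free medium wells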
#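 After a 2 h attachment period, IDH1KD HT-1080 cells took pin-transferred compound for 48 h at 37 °C; ATP-based luminescence after 10 min room-temperature reagent incubation reported viability.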
# * hit, by the source's call; i = inactive; ? = inconclusive; / = not tested or not shown; [ ] = remark or other dose. Calls come from the whole dose curve; as a rule, active = well fitted curve in the direction sought with a large enough effect; inconclusive = small, poorly fitted or top-dose-only effect, or another doubt; inactive = no such curve, though single readings can be large; an effect the other way counts as inactive or inconclusive. Potency is the fitted concentration of half-maximal effect.
SMILES,KB-3-1 cytotox,SW480 rereplic,HT1080-NT tox,MCF10A rerep,KB-V1 MDR tox,HT1080 IDH1KD tx
CC(=O)Nc1ccc(S(=O)(=O)NC2=C(N3CCN(c4ccc(F)cc4)CC3)C(=O)c3ccccc3C2=O)cc1,i,16.4µM*,?,16.4µM*,?,?
CSc1ccc(S(=O)(=O)NCc2ccc(C)cc2)cc1,i,-4.0%,?,-2.5%,i,-14.8%
Cc1csc(NC(=O)CCc2nc3ccccc3s2)n1,i,7.3%,-11.0%,15.8%,i,-11.2%
O=C(C1COc2ccccc2O1)N1CCN(S(=O)(=O)c2cc(F)ccc2F)CC1 (stereo not given),i,0.6%,-1.6%,-1.8%,i,-1.1%
Cc1nc2cc(Cl)c(Cl)cc2n1CCCO,i,-10.0%,-8.5%,-2.7%,i,-5.3%
COC(=O)CN(C(=S)Nc1ccc(F)cc1)C1CC(=O)N(c2ccccc2)C1=O (stereo not given),i,-0.5%,-2.9%,-3.1%,i,-1.6%
CCOC(=O)c1ccc(-c2csc(NC(=O)CN3CCC(C)CC3)n2)cc1,i,5.7%,25.9µM*,?,i,?
CNc1c(NS(=O)(=O)c2ccc(F)c(Cl)c2)c(=O)oc2ccccc12,i,1.4%,-16.8%,2.8%,i,?
COc1ccc(/C=C/C(=O)N2CCNC(=O)C2)c(OC)c1,i,7.6%,0.6%,1.03µM*,i,4.0%
COc1ccc(C(=O)/C=C/c2cc(C(=O)O)cc3c2OCOC3)c(O)c1,i,3.3%,?,18.4µM*,i,?
COC(=O)c1sc(NC(=O)c2c(C)noc2C)nc1C,i,-8.4%,-0.5%,-32.2%,i,3.0%
CCOc1ccc(NC(=O)CSc2nnc(C3CC3)n2C2CC2)cc1,i,-8.6%,9.2%,-2.8%,13µM*,16.8%
Cc1ccc(C(=O)N/N=C/c2ccc(-c3cccc(C(F)(F)F)c3)o2)cn1,6.51µM*,7.31µM*,?,9.2µM*,8.2µM*,2.06µM*
Cn1c(N)c(C(=O)COC(=O)CCC(=O)c2cccs2)c(=O)n(C)c1=O,i,-8.9%,6.1%,-1.4%,i,21.4%
Cc1ccccc1/C=C/c1nc2ccccc2c(=O)[nH]1,?,?,-22.1%,18.4µM*,?,-25.4%
CC(C)COC(=S)Nc1ccccc1,i,-3.9%,2.9%,7.6%,i,10.2%
N#CCCN(C(=O)COC(=O)c1nc(Cl)ccc1Cl)c1ccccc1,i,0.5%,-1.4%,2.0%,i,5.7%
Cc1ccccc1CC(=O)NC1CCCCCC1,i,0.92µM*,-23.5%,8.0%,i,-1.9%
CC(=O)c1sc(N/N=C\c2ccccc2O)nc1C,?,?,?,16.4µM*,i,?
CCOC(=O)C1=C(O)c2ccccc2C(=O)/C1=C\c1ccc(C)cc1,?,?,?,20.6µM*,?,18.4µM*
O=C(CN1C(=O)NC2(CCCCC2)C1=O)Nc1cccc2ncccc12,i,20.6µM*,-2.1%,-0.4%,i,-10.3%
Cc1ccccc1C(=O)NCCN1CCOCC1,i,-17.8%,2.7%,0.581µM*,?,8.1%
